Measurements as given in the supplement of paper PMC10338343.
± gives the standard deviation. Whole data set: some 8,200 sequences, median “pre-steady-state target cleavage rate” near 0.024, cut for the highest 2% near 1.3. What follows is part of a selection rich in the highest values, with near analogues and random picks from the rest.

System: MIWI (PIWIL1) piRISC loaded with L1MC piRNA (30 nt)
Test: pre-steady-state target cleavage rate (min^-1); MIWI and MILI are mouse PIWI proteins and EfPiwi is from a freshwater sponge; tags in brackets are library labels; higher = faster piRNA-guided slicing of the target
Conditions: guide: L1MC piRNA 5'p-UAACUAAAUACUAUGCAAGCUGUAGGUCCU
How it was run: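 Cleave-'n-Seq reactions paired 0.1 nM transcribed, DNA-blocked target RNA library with 1 nM active affinity-purified piRISC holding one synthetic guide, plus or minus 500 nM GTSF1 partner protein, in HEPES–potassium acetate buffer at 33 °C for 0–8 or 0–960 min. After sequencing of uncleaved targets and normalisation to depth and weakly complementary targets, the pre-steady-state cleavage rate was taken from a burst-and-steady-state fit. Three trials were pooled, and k3 was capped at 0.0001 min^-1.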

[1] = auxiliary factor: 500 nM mouse GTSF1
[2] = auxiliary factor: none (no GTSF1)

For UCGACCUACAGCUUGCAUAGAAUUUUCAAA, the “pre-steady-state target cleavage rate” value [1] was 0.369 ± 0.059.

In the case of UCCUGCUUGUGCUUGCAUAGUAUUUACAAA, the “pre-steady-state target cleavage rate” value [1] is reported as 0.0637 ± 0.014 and the “pre-steady-state target cleavage rate” value [2] is reported as 0.00366 ± 0.0024.

For UCCACCUACAGCUUGCAUAGUUUUUUCAAA, the “pre-steady-state target cleavage rate” value [1] was 0.144 ± 0.028.

For AGGACCUACAGCUUGCAUAGUAUUUAGUA, the “pre-steady-state target cleavage rate” value [1] was 0.795 ± 0.042 and the “pre-steady-state target cleavage rate” value [2] was 0.0502 ± 0.014.

For AGGACCUACAGCUGGCAUAGUAUUUAGUUA, the “pre-steady-state target cleavage rate” value [1] was 1.29 ± 0.057 and the “pre-steady-state target cleavage rate” value [2] was 0.0579 ± 0.011.

AGGGACCUACAGCUUGCAUAGUAUUUAGUUA was tested, and the “pre-steady-state target cleavage rate” value [1] was 1.31 ± 0.086 and the “pre-steady-state target cleavage rate” value [2] was 0.102 ± 0.021.

UCCACCUAGAGCUUGCAUAGUAUUUAGUUA was tested, and the “pre-steady-state target cleavage rate” value [1] was 0.593 ± 0.06 and the “pre-steady-state target cleavage rate” value [2] was 0.0282 ± 0.0051.

UCGACCUUCAGCUUGCAUAGUAUUUAGUUA was tested, and the “pre-steady-state target cleavage rate” value [1] was 1.51 ± 0.047 and the “pre-steady-state target cleavage rate” value [2] was 0.0696 ± 0.012.

UCCUGCUACAGCUUGCAUAUAUUUAGUUA was tested, and the “pre-steady-state target cleavage rate” value [1] was 0.408 ± 0.045 and the “pre-steady-state target cleavage rate” value [2] was 0.00397 ± 0.0033.

AGGACCAACAGCUUGCAUAGUAUUUAGUAA was tested, and the “pre-steady-state target cleavage rate” value [1] was 0.974 ± 0.079 and the “pre-steady-state target cleavage rate” value [2] was 0.0722 ± 0.014.

With AGGACCUACAGCUUUGCAUAGUAUUUAGUUA the “pre-steady-state target cleavage rate” value [1] was 1.2 ± 0.066 and the “pre-steady-state target cleavage rate” value [2] was 0.0552 ± 0.012.

UCGACCUACUCGUUGCAUAGUAUUUACAAA was tested, and the “pre-steady-state target cleavage rate” value [1] was 0.165 ± 0.025.

In the case of UGGACCUACAGCUUGCUAAGUAUUUAGUUA, the “pre-steady-state target cleavage rate” value [1] is reported as 0.2 ± 0.022 and the “pre-steady-state target cleavage rate” value [2] is reported as 0.00384 ± 0.002.

AGGACCAACAGCUUGCUUAGUAUUUAGUUA was tested, and the “pre-steady-state target cleavage rate” value [1] was 1.31 ± 0.066 and the “pre-steady-state target cleavage rate” value [2] was 0.0459 ± 0.0084.

With AGGACCUACAGCUUGCAUAUUAUUUAGUUA the “pre-steady-state target cleavage rate” value [1] was 1.23 ± 0.074 and the “pre-steady-state target cleavage rate” value [2] was 0.0773 ± 0.017.

In the case of UCGACCUACAGCUUGUAUAGUAUUUAGUUA, the “pre-steady-state target cleavage rate” value [1] is reported as 1.7 ± 0.074 and the “pre-steady-state target cleavage rate” value [2] is reported as 0.0725 ± 0.015.

AGGAGCUACAGCUUGCAUAGUAUUUAGUUA was tested, and the “pre-steady-state target cleavage rate” value [1] was 1.42 ± 0.055 and the “pre-steady-state target cleavage rate” value [2] was 0.0984 ± 0.016.

For UCGACGUUCAGCUUGCAUAGUAUUUAGUUA, the “pre-steady-state target cleavage rate” value [1] was 1.3 ± 0.036 and the “pre-steady-state target cleavage rate” value [2] was 0.0748 ± 0.015.

For UGCACCUACAGCUUGCAUAGUAUUUAGUAA, the “pre-steady-state target cleavage rate” value [1] was 1.17 ± 0.11 and the “pre-steady-state target cleavage rate” value [2] was 0.0465 ± 0.0097.

With UCCUGCUACGAGCUUGCAUAGUAUUUAGUUA the “pre-steady-state target cleavage rate” value [1] was 0.717 ± 0.073 and the “pre-steady-state target cleavage rate” value [2] was 0.0315 ± 0.0066.

AGGACCAACAGCUUGCAAAGUAUUUAGUUA was tested, and the “pre-steady-state target cleavage rate” value [1] was 1.18 ± 0.038 and the “pre-steady-state target cleavage rate” value [2] was 0.0503 ± 0.01.

UCCUGGUACAGCUUGGUUAGUAUUUAGUAA was tested, and the “pre-steady-state target cleavage rate” value [1] was 0.412 ± 0.079 and the “pre-steady-state target cleavage rate” value [2] was 0.0101 ± 0.0031.

UCCUGCUACAGCUUGCAAAGUAUUUAGUUA was tested, and the “pre-steady-state target cleavage rate” value [1] was 0.619 ± 0.037 and the “pre-steady-state target cleavage rate” value [2] was 0.03 ± 0.0055.

For UCCUGGUUCAGCUUGCAUAGUAUUUAGUAA, the “pre-steady-state target cleavage rate” value [1] was 0.528 ± 0.055 and the “pre-steady-state target cleavage rate” value [2] was 0.0354 ± 0.008.

In the case of AGGAACCUACAGCUUGCAUAGUAUUUAGUUA, the “pre-steady-state target cleavage rate” value [1] is reported as 1.23 ± 0.059 and the “pre-steady-state target cleavage rate” value [2] is reported as 0.0809 ± 0.014.

For UCCUCCUACAGCUUGCAUACUAUUUAGAUA, the “pre-steady-state target cleavage rate” value [1] was 0.0831 ± 0.015 and the “pre-steady-state target cleavage rate” value [2] was 0.0075 ± 0.0022.

In the case of UGGUCCUACAGCUUGCAAAGUAUUUAGUUA, the “pre-steady-state target cleavage rate” value [1] is reported as 1.13 ± 0.04 and the “pre-steady-state target cleavage rate” value [2] is reported as 0.0413 ± 0.0067.

For UCCACCUACAGCUUGCAUUGUAUUUACAAA, the “pre-steady-state target cleavage rate” value [1] was 0.112 ± 0.024.

In the case of UCGACCAACAGCUAGCAUAGUAUUUAGUUA, the “pre-steady-state target cleavage rate” value [1] is reported as 1.08 ± 0.046 and the “pre-steady-state target cleavage rate” value [2] is reported as 0.0286 ± 0.0073.

With UCCACGUACAGCUUGCUUAGUAUUUAGUUA the “pre-steady-state target cleavage rate” value [1] was 1.31 ± 0.058 and the “pre-steady-state target cleavage rate” value [2] was 0.0408 ± 0.0091.

For UCCUCCUACAGCAUGCAUAGUAUUUAGAAA, the “pre-steady-state target cleavage rate” value [1] was 0.485 ± 0.066.

In the case of AGGAGGAACAGCUUGCAUAGUAUUUAGUUA, the “pre-steady-state target cleavage rate” value [1] is reported as 1.41 ± 0.065 and the “pre-steady-state target cleavage rate” value [2] is reported as 0.0955 ± 0.019.

For UCCUGGAUGUGCUUGCAUAGUAUUUAUGUUA, the “pre-steady-state target cleavage rate” value [1] was 0.202 ± 0.026 and the “pre-steady-state target cleavage rate” value [2] was 0.0215 ± 0.0052.

For UGCAGCUACAGCUUGCAUAGUAUUUAGUUA, the “pre-steady-state target cleavage rate” value [1] was 1.21 ± 0.081 and the “pre-steady-state target cleavage rate” value [2] was 0.0733 ± 0.013.

In the case of UGGACUACAGCUUGCAUAGUAUUUAGUUA, the “pre-steady-state target cleavage rate” value [1] is reported as 1.34 ± 0.053 and the “pre-steady-state target cleavage rate” value [2] is reported as 0.0823 ± 0.013.

In the case of UCCUGGUACAGCUUGCUUAGUAUUUAGUUA, the “pre-steady-state target cleavage rate” value [1] is reported as 0.79 ± 0.037 and the “pre-steady-state target cleavage rate” value [2] is reported as 0.0523 ± 0.011.

With UCCACCUAGCAGCUUGCAUAGUAUUUAGUUA the “pre-steady-state target cleavage rate” value [1] was 0.833 ± 0.057 and the “pre-steady-state target cleavage rate” value [2] was 0.0454 ± 0.0087.

AGGACCAACAGCUUGCAUAGUAUUUAGAAA was tested, and the “pre-steady-state target cleavage rate” value [1] was 0.624 ± 0.071 and the “pre-steady-state target cleavage rate” value [2] was 0.033 ± 0.012.

With UCGACCUACAGCAAGCAUAGUAUUUAGAAA the “pre-steady-state target cleavage rate” value [1] was 0.349 ± 0.041.

UCCACCUACAGCUUGCUUAGUAUUUAGUAA was tested, and the “pre-steady-state target cleavage rate” value [1] was 0.484 ± 0.044 and the “pre-steady-state target cleavage rate” value [2] was 0.0103 ± 0.0023.

For UCCACCUACAGACUUGCAUAGUAUUUAGUUA, the “pre-steady-state target cleavage rate” value [1] was 0.606 ± 0.06 and the “pre-steady-state target cleavage rate” value [2] was 0.0272 ± 0.0043.

UCCUGGAUGUCCUUGCAGAGUAUUUAGUUA was tested, and the “pre-steady-state target cleavage rate” value [2] was 0.00314 ± 0.002.

In the case of UCCUGCUACAGCUUGCAUAGUAUUUAGUCUA, the “pre-steady-state target cleavage rate” value [1] is reported as 0.156 ± 0.025 and the “pre-steady-state target cleavage rate” value [2] is reported as 0.00747 ± 0.0028.

For UCCACCUACAGCUUGCAUAGUAUUUACUUA, the “pre-steady-state target cleavage rate” value [1] was 0.378 ± 0.044 and the “pre-steady-state target cleavage rate” value [2] was 0.0369 ± 0.0085.

For UCCUGGAACAGCUUCCAUAGUAUUAAGUUA, the “pre-steady-state target cleavage rate” value [1] was 0.0095 ± 0.0047.

With UGGACCUACAUGCUUGCAUAGUAUUUAGUUA the “pre-steady-state target cleavage rate” value [1] was 0.925 ± 0.054 and the “pre-steady-state target cleavage rate” value [2] was 0.0601 ± 0.013.

With UGGACCUACAGCUUGCAAAGUAUUUAGUAA the “pre-steady-state target cleavage rate” value [1] was 1.13 ± 0.074 and the “pre-steady-state target cleavage rate” value [2] was 0.0219 ± 0.006.

UCGAACCUACAGCUUGCAUAGUAUUUAGUUA was tested, and the “pre-steady-state target cleavage rate” value [1] was 1.37 ± 0.046 and the “pre-steady-state target cleavage rate” value [2] was 0.0781 ± 0.016.

UCCUGGAUCAACUUGCAUAGUAUUUAGUUA was tested, and the “pre-steady-state target cleavage rate” value [1] was 1.01 ± 0.051 and the “pre-steady-state target cleavage rate” value [2] was 0.0248 ± 0.0054.

For UCGACCUACAGCUUGCAUAGUUAUUUAGUUA, the “pre-steady-state target cleavage rate” value [1] was 0.0764 ± 0.016 and the “pre-steady-state target cleavage rate” value [2] was 0.00495 ± 0.0031.

UCCACCUACAGCUUGCAUAGUAUUUAGUUUA was tested, and the “pre-steady-state target cleavage rate” value [1] was 0.907 ± 0.047 and the “pre-steady-state target cleavage rate” value [2] was 0.0632 ± 0.014.

UGCUCCUACAGCUUGCAUAGUAUUUAGAAA was tested, and the “pre-steady-state target cleavage rate” value [1] was 0.429 ± 0.033 and the “pre-steady-state target cleavage rate” value [2] was 0.00714 ± 0.0022.

In the case of AGGUGGUACAGCUUGCAUAGUAUUUAGUAA, the “pre-steady-state target cleavage rate” value [1] is reported as 0.645 ± 0.065 and the “pre-steady-state target cleavage rate” value [2] is reported as 0.04 ± 0.0068.

In the case of UCCACCUACAGCUUAGCAUAGUAUUUAGUUA, the “pre-steady-state target cleavage rate” value [1] is reported as 1.02 ± 0.03 and the “pre-steady-state target cleavage rate” value [2] is reported as 0.0144 ± 0.0034.

AGGACCUACACUUGCAUAGUAUUUAGUUA was tested, and the “pre-steady-state target cleavage rate” value [1] was 1.15 ± 0.043 and the “pre-steady-state target cleavage rate” value [2] was 0.0736 ± 0.016.

ACGACCUACAGCUUGCAUAGUAUUUAGUAA was tested, and the “pre-steady-state target cleavage rate” value [1] was 1.11 ± 0.042 and the “pre-steady-state target cleavage rate” value [2] was 0.0771 ± 0.016.

For UGGACCAACAGCUUGCAUAGUAUUUACUUA, the “pre-steady-state target cleavage rate” value [1] was 0.299 ± 0.018 and the “pre-steady-state target cleavage rate” value [2] was 0.0367 ± 0.0063.

ACGACCUACAGCUUGGAUAGUAUUUAGUUA was tested, and the “pre-steady-state target cleavage rate” value [1] was 1.68 ± 0.067 and the “pre-steady-state target cleavage rate” value [2] was 0.0728 ± 0.011.

With UCCUGGAACAGCUUGCAAAGUAUAUAGUUA the “pre-steady-state target cleavage rate” value [1] was 0.459 ± 0.037 and the “pre-steady-state target cleavage rate” value [2] was 0.0164 ± 0.0061.

With UGGACCUACAGCUUGCAAUAGUAUUUAGUUA the “pre-steady-state target cleavage rate” value [1] was 0.0655 ± 0.011.

For UGGACCUACGAGCUUGCAUAGUAUUUAGUUA, the “pre-steady-state target cleavage rate” value [1] was 0.657 ± 0.11 and the “pre-steady-state target cleavage rate” value [2] was 0.0557 ± 0.013.
